High-throughput results: PubChem BioAssay, University of Kansas High Throughput Screening Laboratory
Many of the other results were omitted from the sample, so hits are more common in it than they were.
mHTT-CaM PPI inh = mutant huntingtin-calmodulin interaction inhibitors – biochemical, AlphaScreen, primary screen | P42858 | AlphaScreen His-mHTT/GST-CaM binding, luminescence | inhibition, % at 15 µM | hit rate 3.6% among 190,000 | AID 1671202, 2021;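 further: 0% = both proteins with DMSO and 100% = one protein alone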
Pf apPOL inh = Pf-apPOL inhibitors, biochemical, fluorescence; Plasmodium falciparum apicoplast DNA polymerase (apPOL); Recombinant Pf-apPOL, molecular beacon fluorescence, 1.5 h; inhibition, % at 10 µM; hit rate 0.25% among 210,000; AID 1794808, 2022
* = called active by the depositor; x = no result shown. No stated cut-off is given here; in the data, active means inhibition above about 50%; inactive means the rest.

SMILES	mHTT-CaM PPI inh	Pf apPOL inh
CC(N)=Nc1sc2c(c1C#N)CCCC2	-4	-4
Cn1c(CN2CCN(C(=O)c3ccc(Br)o3)CC2)nc2ccccc21	-3	-4
Cn1c(CN2CCN(S(=O)(=O)C=Cc3ccccc3)CC2)nc2ccccc21	6	-10
O=S(=O)(c1cccn2cnnc12)N(Cc1ccccc1F)c1ccc(F)c(F)c1	61*	-5
CCOC(=O)N1CCN(C(=O)C2CN(C(=O)COc3ccccc3F)C2)CC1	1	1
O=C(NC1CC1)c1csc(COc2ccc(Cl)cc2)n1	-3	-10
FC(F)(F)c1cccc(N2COc3ccc(Cl)cc3C2)c1	49	-2
Nc1nc2n(n1)C(c1ccccc1)CC(c1ccccc1Cl)N2 (stereo unspecified)	8	-5
CCN1CCCn2nc(C3CCN(C(=O)COCc4ccccc4)CC3)cc2C1=O	-1	7
Cc1cccc([C@H]2[C@@H]3C=CC(C)C[C@@H]3C(=O)N2Cc2ccccc2)c1 (stereo partly specified)	66*	-7
CCC(=O)N1N=C(c2ccc(C)cc2)CC1c1cc2cc(OC)ccc2nc1Cl (stereo unspecified)	-1	6
CCc1nc(SCC(=O)c2ccc(O)cc2O)n[nH]1	71*	-4
Cc1ccc(C(C)C)c(OCc2nc3c4cnn(C)c4ncn3n2)c1	-1	-3
CCOc1ccccc1NC(=O)c1cc(S(=O)(=O)NCCc2ccc(Cl)cc2)ccc1F	56*	31
O=C1S/C(=C\c2ccc(F)cc2)C(=O)N1CNc1cccc(Cl)c1	21	-4
Cc1c(C(=O)O)c(-c2ccccc2)nn1-c1ccccc1	0	-5
O=C(c1ccc(F)cc1)N1CCc2nc(N3CCCC3)nc(N3CCCC3)c2C1	56*	17
Cc1[nH]nc2nc(SCC(=O)NCc3ccco3)n(-c3cccc(Cl)c3)c(=N)c12	50*	-1
O=C1NCCCC1=NNc1cc(C(F)(F)F)cc(C(F)(F)F)c1	x	-10
Cc1occc1C(=O)Nc1ccc(I)cc1C(=O)O	60*	10
NC(=O)c1nnc2ccc(Cl)cc2c1N	x	-8
O=C(NCc1cccc(F)c1)C1CCN(c2cncnc2N2CCCC2)CC1	17	-9
Cc1ccccc1-n1nnnc1C(c1ccccc1)N(C)Cc1cccc([N+](=O)[O-])c1 (stereo unspecified)	-2	-1
COc1cccc(-n2c(=O)c3c(n4cnnc24)-c2ccccc2CC32CCCCC2)c1	19	11
CC1=NN(c2cccc(Cl)c2)C(=O)/C1=C/c1ccc(-c2cc([N+](=O)[O-])ccc2O)o1	92*	-3
SMILES	mHTT-CaM PPI inh	Pf apPOL inh
COc1ccc(C(Nc2cc(C)ccn2)c2ccc3cccnc3c2O)cc1OC (stereo unspecified)	100*	3
COc1ccc(-c2n[nH]c3c2C(c2ccc(OC)c(OC)c2)N(c2ccccc2)C3=O)cc1 (stereo unspecified)	19	-4
CCc1ccc(-c2csc(Nc3cc(OC)c(Cl)cc3OC)n2)cc1	12	3
Cc1noc(-c2ccccc2Cl)c1C(=O)NCCc1ccc(F)cc1	55*	-1
CC1CCN(CC(=O)N2N=C(c3ccccc3Cl)CC2c2cccn2C)CC1 (stereo unspecified)	84*	-3
Cc1sc(N)nc1-c1c[nH]c2ccccc12	94*	-12
CCN1c2ccccc2C(=O)NC12CCN(C(=O)NCc1ccc(F)cc1)CC2	1	-10
Cc1nn(CCCNS(=O)(=O)c2c(C)noc2C)c(C)c1Br	-1	x
COc1cc(/C=C2\C(=O)NN(c3cccc(Br)c3)C2=O)cc(Cl)c1OC(C)C	84*	-4
COc1cc(OC)c2c(-c3ccccc3)cc(=O)oc2c1C(CCN1CCCCC1)c1ccc2c(c1)OCO2 (stereo unspecified)	99*	-8
N#Cc1nc2c(-c3nc4ccccc4s3)c(N)n(Cc3ccco3)c2nc1C#N	4	-4
Cc1ccccc1-n1nc2c(c1NC(=O)c1ccc(Cl)c([N+](=O)[O-])c1)CSC2	56*	-6
CCc1noc(-c2cccnc2N2CCCN(C(=O)c3cccc(F)c3)CC2)n1	-5	-6
CCc1ccc(C2CC(c3ccccc3OC)n3ncnc3N2)cc1 (stereo unspecified)	1	3
Cc1cc(OCC(=O)Nc2c(C)cccc2C)nc(-c2ccc(C(F)(F)F)cc2)n1	-2	-14
COc1ccc(C2/C=C\CN(C(=O)c3ccccc3)[C@@H](Cc3ccccc3)C(=O)N2Cc2ccc(F)cc2)cc1 (stereo partly specified)	87*	-3
O=C(C1CCN(c2ccc3ccccc3c2)C1=O)N1CCN(Cc2ccccc2)CC1 (stereo unspecified)	54*	-1
COc1ccc(N2C(N)=C(C#N)C(c3ccc(F)cc3)C3=C2CC(C)(C)CC3=O)cc1 (stereo unspecified)	13	0
CCOc1ccc(CNS(=O)(=O)c2ccc3[nH]c4c(c3c2)CCCCC4)cc1	55*	-1
CCOc1cccc(CN2CCCCCC2)c1O	5	-3
